Experimental data: PubChem BioAssay (NCATS)
Inconclusive results are not listed. Entries that show only a call come without a potency. The source made the active and inactive calls. Calls come from the whole dose curve; as a rule, active = well fitted inhibition curve with a large enough effect; inconclusive = small, poorly fitted or top-dose-only effect; inactive = no such curve, though single readings can be large or run the other way.

Target: Cytochrome P450 3A4 (Homo sapiens) (UniProt P08684)
Sequence (P08684 whole entry, looked up): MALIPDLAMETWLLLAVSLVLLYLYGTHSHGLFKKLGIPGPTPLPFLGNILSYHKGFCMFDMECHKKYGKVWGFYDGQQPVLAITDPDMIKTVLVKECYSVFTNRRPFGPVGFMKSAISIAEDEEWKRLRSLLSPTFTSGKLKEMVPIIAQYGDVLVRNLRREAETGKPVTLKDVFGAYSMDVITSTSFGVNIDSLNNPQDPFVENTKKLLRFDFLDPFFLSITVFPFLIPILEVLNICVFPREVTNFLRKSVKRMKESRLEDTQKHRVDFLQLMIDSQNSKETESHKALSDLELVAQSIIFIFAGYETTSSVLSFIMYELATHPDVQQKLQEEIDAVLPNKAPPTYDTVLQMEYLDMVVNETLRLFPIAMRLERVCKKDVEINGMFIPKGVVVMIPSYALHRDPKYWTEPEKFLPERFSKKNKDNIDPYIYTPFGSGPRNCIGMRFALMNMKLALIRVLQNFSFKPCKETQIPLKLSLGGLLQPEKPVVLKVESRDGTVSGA
Experiment: qHTS Assay for Inhibitors and Substrates of Cytochrome P450 3A4 (AID 884); note: nearly all actives have a fitted effect of over 50% in size
Conditions: recombinant CYP3A4, Luciferin-PPXE luminescence; series mostly up to 57.1 µM
How it was run: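 Luminescent readout of luciferin produced by CYP3A4 (20 nM) dealkylation of Luciferin-PPXE, 25 uM (its KM). NADPH-driven reaction ran 60 min at RT after 10 min compound preincubation; data scaled to 57 uM ketoconazole as 100% inhibition.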
Potency is the fitted concentration of half-maximal effect.

Compound | Potency
CC(C)NC[C@@H](O)COc1cccc2ccccc12 | inactive
Nc1nc2ncc(CNc3ccc(C(=O)N[C@@H](CCC(=O)O)C(=O)O)cc3)nc2c(=O)[nH]1 | inactive
CCCn1c(=O)[nH]c(=O)c2[nH]cnc21 | inactive
O=C(O)c1cc2cc(Cc3cccnc3)ccc2o1 | inactive
CC(C)(C(=O)c1cccnc1)c1cccnc1 | 1260 nM (active)
Cc1ccnc(NS(=O)(=O)c2ccc(N)cc2)n1 | inactive
CCOC(=O)n1ccn(C)c1=S | inactive
C=C(CC)C(=O)c1ccc(OCC(=O)O)c(Cl)c1Cl | inactive
C1CCc2nnnn2CC1 | inactive
O=C1CCC(c2ccc(-n3ccnc3)cc2)=NN1 | 1580 nM (active)
O=C(CCCN1CCC(O)(c2ccc(Br)cc2)CC1)c1ccc(F)cc1 | inactive
CN1CCC(=C2c3ccccc3Sc3ccccc32)CC1 | inactive
